About 1,100 (1.7%) of roughly 63,000 compounds were called active. Cut-off read from the data, not from the text of the source: active = cytotoxicity above about 50%; inactive = the rest. Only a selection was taken, and actives are over-represented in it overall. Potency and affinity values are given separately.

From PubChem BioAssay AID430 (Sanford-Burnham Center for Chemical Genomics, 2006) come the findings set out here.

A short description of the assay: HPDE-C7 pancreatic duct cell viability loss – fluorescence, HTS (AID 430).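 Note: cells exposed to compound for 48 hours before viability readout; 0% = vehicle and 100% = reference cytotoxic drug.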 Conditions: HPDE-C7 pancreatic duct cells viability, at 10 µM, hits give high values.
On to `COc1cc(C(=O)Nc2cccc(-c3nncn3C)c2)cc(OC)c1OC`, for which the cytotoxicity is -13.4% (inactive).
As for `CC(C)CCOCC1CC2(CC(C)(c3csc(N)n3)OC2=O)C(=O)O1` (centres undefined), the figure is -2.2% (inactive).
As for `O=C(c1cc(-c2cccs2)on1)N1CCN(c2ccccc2)CC1`, the figure is 51.3% (active).
As for `CCCn1c(NC(=O)c2ccc(Cl)c(S(=O)(=O)N3CCCC3)c2)nc2ccccc21`, the figure is 16.1% (inactive); as for `O=C(CCSc1ccccc1)Nc1ccc(S(=O)(=O)N2CCOCC2)cc1`, 1.8% (inactive).
On to `CCOc1ccc(-n2nnnc2SCC(=O)c2ccccc2)cc1`, for which the cytotoxicity is 59.8% (active).
In the case of `O=C(c1cccc(F)c1)N1CCN(c2cccc(Cl)c2)CC1` it was 36.5% (inactive); in that of `CC(=O)N1CCN(Cc2cc(=O)n3cc(Cl)c(C)c(Cl)c3n2)CC1`, -7.9% (inactive).
As for `CCN(CC)S(=O)(=O)c1ccc2[nH]cc(C(=O)NCCN3CCCCC3C)c(=O)c2c1` (centres undefined), the figure is 0% (inactive); as for `O=C1c2ccccc2C(=O)N1CCSc1nnc(-c2ccco2)n1Cc1ccccc1`, 4.3% (inactive); as for `Cc1cccc(NC(=O)c2cc3c(n(-c4ccccc4)c2=O)CCCC3=O)n1`, 9.4% (inactive).
As for `CCCCCSc1nc(N2CCOCC2)c2c(c1C#N)CC(C)(C)OC2`, the figure is 1.7% (inactive); as for `CCCCCCNC(=O)c1c(O)c2ccccc2[nH]c1=O`, 4.2% (inactive); as for `N#Cc1nc(-c2ccc(F)cc2)oc1N1CCCC1`, -7.6% (inactive).
Turning to `CCCc1ccc(Oc2cn[nH]c2-c2ccc(O)c(C)c2O)cc1`, the cytotoxicity is 103% (active).
As for `Cc1ccc(C2C3CN(C(C)C)CC=C3C(C#N)=C(N)C2(C#N)C#N)cc1` (centres undefined), the figure is -0.7% (inactive); as for `Nc1ccc(-n2c(N)c(C(=O)NCc3ccc4c(c3)OCO4)c3nc4ccccc4nc32)cc1`, 26.7% (inactive).
As for `CC(=O)N(Cc1cc2ccc(C)c(C)c2n2nnnc12)C1CCCC1`, the figure is -3.5% (inactive); as for `CCN1CCN(c2c(Cl)cccc2NC(=O)c2ccc(Br)o2)CC1`, 1.5% (inactive); as for `Cn1c2c(c(=O)n(C)c1=O)C(NC(=O)c1ccco1)(C(F)(F)F)C(=O)N2` (centres undefined), -22.3% (inactive).
As for `CCC1(COC(NC(=O)c2cccnc2)(C(F)(F)F)C(F)(F)F)COC1`, the figure is -0.9% (inactive); as for `Cc1cc(C)n(-c2ccc(C(=O)NC(C)C)cc2)n1`, -1% (inactive).
As for `CCOC(=O)CSC1=C(C#N)C(c2ccc(C)o2)CC(=O)N1` (centres undefined), the cytotoxicity is 68.5% (active).
In the case of `CCCCC(=O)c1c(O)c2ccccc2oc1=O` it was 9.3% (inactive).
For the molecule `Cc1cc(C)n(-c2c(F)c(F)c(CN3CCOCC3)c(F)c2F)n1`, the cytotoxicity was -4.7% (inactive).
As for `CN1CCN(S(=O)(=O)c2ccc(NC(=O)c3cccs3)cc2)CC1`, the figure is -7.7% (inactive).
As for `O=C1Nc2ccccc2C12OCCCCO2`, the figure is -24.6% (inactive); as for `COc1ccc(C(O)CNc2ccc(C)cc2)cc1` (centres undefined), -2.1% (inactive).
Regarding `COC(=O)c1ccc(Cl)c(NC(=O)CN2CCOCC2)c1`, the cytotoxicity was 0.1% (inactive).
In the case of `CCOC(=O)c1cc(NC(=O)Nc2ccc(OC)c(OC)c2)c(C)nc1C` it was 5.7% (inactive).
In the case of `Cc1ccc(Nc2oc(C)nc2C#N)cc1` it was 2.5% (inactive).
In the case of `COC(=O)c1cc(COC(=O)c2cccnc2SC)oc1C` it was -9.4% (inactive); in that of `COc1ccccc1-c1nnc2n1N=C(c1ccc(O)c(O)c1)CS2`, 60.1% (active); in that of `CCOC(=O)C(C)Oc1cccc2c(=O)n(CC(=O)Nc3ccc4c(c3)OCCO4)ccc12` (centres undefined), 9.2% (inactive).
For `Cc1ccc(OCCSc2nnc(NC(=O)c3ccco3)s2)cc1`, the cytotoxicity is 4.3% (inactive).
In the case of `C=CCn1c(-c2cc(OC)c(OC)c(OC)c2)n[nH]c1=S` it was -1.6% (inactive); in that of `O=C(NCc1ccco1)C1CCN(S(=O)(=O)c2ccc(-n3cnnn3)cc2)CC1`, -7.4% (inactive).
Take `NC(=O)C(F)(F)C12OC3C4C5CC(C6C5C3C61)C42` (centres undefined): the cytotoxicity was -3.7% (inactive).
As for `Cc1nc(Nc2nc(-c3ccccc3)cc(=O)[nH]2)nc2ccccc12`, the figure is 52.3% (active).
As for `COc1ccc(C(=O)CSc2nnc(-c3ccc(C)cc3)o2)cc1`, the figure is -8.2% (inactive).
In the case of `CCCCS(=O)(=O)NC1=NCN(CCO)CN1` it was -7.4% (inactive); in that of `COc1ccc(-c2nc(N)nc(C)c2Oc2ccccc2Br)c(O)c1`, 87.7% (active); in that of `Cc1ccc(-c2csc3nnc(SCC(=O)N4CCN(Cc5ccccc5)CC4)n23)cc1`, 4.7% (inactive).
With `COc1ccc(NC(=O)CSc2nnc(-c3ccco3)n2C)cc1`, the cytotoxicity is -10.6% (inactive).
With `CCOC(=O)c1ccc(NC(=O)Cn2nnc3ccccc32)cc1`, the cytotoxicity was 3.7% (inactive).
Take `O=C(O)c1ccccc1C(=O)N1CCN(c2cccc(Cl)c2)CC1`: the cytotoxicity was 6.7% (inactive).
In the case of `CCOc1cc(C#N)c(NC(=O)c2cccnc2)cc1OCC` it was 51.5% (active); in that of `Cc1ccc(OCC(=O)N2CCN(C3=NS(=O)(=O)c4ccccc43)CC2)cc1`, 0.8% (inactive).
In the case of `CC(=O)OC[C@H]1O[C@@H](n2ccc(=O)[nH]c2=S)C(OC(C)=O)C1OC(C)=O` (some centres undefined) it was -1% (inactive); in that of `CCOC(=O)c1csc(NC(=O)CSc2nnnn2-c2ccc(OCC)cc2)n1`, -21.4% (inactive).
As for `O=C(CSc1nnc(-c2ccco2)c(-c2ccco2)n1)Nc1ccccc1`, the figure is 9.9% (inactive).
For the molecule `COc1cc(NS(=O)(=O)c2ccc(C)cc2C)cc(OC)c1OC`, the cytotoxicity is 37% (inactive).
In the case of `Cc1ccc2cc(CN(Cc3ccccc3)Cc3nnnn3C3CCCC3)c(=O)[nH]c2c1` it was 53.3% (active).
As for `CC(C)Cn1c(CN(C)Cc2ccccc2)nc2c1c(=O)n(C)c(=O)n2C`, the figure is -6.6% (inactive); as for `N#CCCS(=O)(=O)c1nnnn1-c1ccccc1`, 64.6% (active).
In the case of `COCCSc1nnc(NS(=O)(=O)Cc2ccccc2)s1` it was -1.4% (inactive); in that of `CCN(C(=O)CSc1nc2nc(C)cc(C)n2n1)c1cccc(C)c1`, -9% (inactive); in that of `CCOC(=O)CSC1=C(C#N)C(c2ccc3c(c2)OCO3)CC(=O)N1` (centres undefined), 43.8% (inactive).
For `CCn1c(C(C)NC(=O)c2ccc(OC)c(OC)c2)nc2ccccc21` (centres undefined), the cytotoxicity is 5.7% (inactive).
